Data as given in ChEMBL document CHEMBL3988442, “University of Dundee, Small-Polar-MMV Screening Library” (2021).
In all, about 48,000 compounds went through this assay and about 13,000 (27%) showed an effect of 50% or more. The list shows a part of the results.

What follows are molecules tested on Wolbachia pipientis (assay: Anti-Wolbachia Cell-Based Screen). Settings: 5 µM.
Format: functional
Design: scale not given: in the data most compounds retested in dose-response had high values

SMILES	Percent Effect
CN(C)Cc1ccnc(C2CCCN2Cc2cc3ccccc3s2)n1 (stereo unspecified)	97.93%
COCC(=O)N1CCC(c2nc3ccc(N4CCCC4)cn3n2)CC1.O=C(O)C(F)(F)F	-11.72%
CS(=O)(=O)N1CCOCC2(CCN(c3cnccn3)CC2)C1	-8.044%
CCNC(=O)N1CCN(C(=O)c2cc(Cl)cc3cccnc23)CC1	-12.31%
COc1ccccc1Oc1ncccc1CNC(=O)[C@@H](N)CCO	-18.01%
CCc1nnc2n1CCN(C(=O)c1cn(-c3ccccc3)nn1)C2	104.4%
CN(C)Cc1nc(C(C)(C)NC(=O)c2nc3ccccc3s2)no1	8.405%
COCC1CCCN(CCCc2cccc(OC)c2)C1 (stereo unspecified)	6.457%
O=C(c1ccc[nH]1)N1CCO[C@H]2CC(COCc3ccccn3)C[C@@H]21 (stereo partly specified)	10.05%
Cc1cccc(S(=O)(=O)NC(=O)CN(C)Cc2ccccc2)c1	-8.063%
CC(C)n1cc2cc(NC(=O)CCS(C)(=O)=O)ccc2n1	-1.641%
O=C1CC2(CCCCN2C(=O)c2ccccc2)CN1CC1CC1 (stereo unspecified)	79.38%
Cc1nc(C(=O)Nc2cc(N3CCNC3=O)ccc2Cl)cs1	-12.33%
CCc1nnc2n1CCN(C(=O)c1cc3ccc(F)cc3nc1C)C2	4.903%
CCc1nc2c(NCC3COc4c(cccc4OC)C3)ncnc2o1 (stereo unspecified)	-3.271%
Cc1cccc(CN2CCN(c3ncnc4[nH]cnc34)CC2CCO)n1 (stereo unspecified)	8.055%
O=S1(=O)CCC(S(=O)(=O)c2cccc(S(=O)(=O)N3CCCCCC3)c2)C1 (stereo unspecified)	99.56%
COc1c(C2CCCN2C(=O)c2nccnc2N)c(C)nn1C (stereo unspecified)	108.6%
Nc1cc2c(nn1)CCN(C(=O)Cc1ccc3c(c1)CCO3)C2	8.586%
Cc1ccc(N2CCc3sc(C(=O)N4CCOCC4)cc32)nn1	84.11%
Cc1ccc(CNC(C)c2ccc3[nH]c(=O)[nH]c3c2)s1 (stereo unspecified)	0.5584%
CC(C)N1CC2(CCC1=O)CCN(C(=O)c1cccc(F)c1F)CC2	-11.17%

SMILES	Percent Effect
CC(C)(C)c1cc(NC(=O)CN2CCC(N3CCNC3=O)CC2)on1	95.17%
O=S1(=O)NCC2(CCN(c3ncc(F)cn3)CC2)COc2ccccc21	-10.54%
NC(=O)c1cccc2nc([C@H]3CCN(Cc4ccccn4)C3)[nH]c12	-3.203%
NC(=O)c1nc(-c2cccc(Cl)c2)oc1N	102.5%
CC(=O)N[C@H]1CN(CC(=O)NCc2ccccc2C)C[C@@H]1C(C)C	-0.9175%
CC(Cn1ccnc1)NC(=O)NCCc1ccc2c(c1)OCCO2 (stereo unspecified)	0.8239%
Cc1ccccc1CS(=O)(=O)CC(=O)N(C)Cc1ccccc1F	-29.58%
O=C(Cn1ccc(=O)[nH]c1=O)NCC1Cc2ccccc2O1 (stereo unspecified)	0.2234%
Cc1cncc(CN2CC[C@@](O)(CNC(=O)c3c[nH]cn3)[C@H](O)C2)c1	108.4%
Cl.O=C(Nc1cc(C(F)(F)F)c[nH]c1=O)C1CCCCN1 (stereo unspecified)	99.37%
COc1ccc(CN2CCCC2)cc1Oc1cccc(C#N)n1	4.454%
CCN(Cc1ccc2c(c1)OCCO2)C(=O)NCc1cc[nH]n1	-1.226%
Fc1ccc(CN2CCCC3(CCN(Cc4ncc[nH]4)C3)C2)cc1F (stereo unspecified)	2.586%
CC(C)(CCS(C)(=O)=O)CNc1ccc2ccc(F)cc2n1	0.04358%
CCS(=O)(=O)NC1CCCN(Cc2ccn(C)c(=O)c2)C1 (stereo unspecified)	5.979%
CCCn1ncc(C(=O)N2CCN(C(=O)c3ccc[nH]3)CC2)c1C	2.425%
Cc1nc(NCC2CCOCC2)cc(C2CCN2S(C)(=O)=O)n1 (stereo unspecified)	108.2%
NCCO[C@H]1C[C@@H](O)C12CCN(C(=O)COc1cccc(Cl)c1)CC2	-10.97%
O=S(=O)(C1CC1)N1CCC2(CN(c3ncccn3)C2)C1	-12.56%
CN1CCN(Cc2cccnc2)C(=O)C12CCN(C1CCOC1)CC2.O=C(O)C(F)(F)F.O=C(O)C(F)(F)F.O=C(O)C(F)(F)F (stereo unspecified)	20.83%
Cc1cc(CNCC2Cn3nnc(C)c3CO2)oc1C.O=C(O)C(F)(F)F (stereo unspecified)	-14.18%
O=C(NCc1ccco1)[C@@]12CCO[C@@H]1CCN(Cc1nccs1)C2	-2.827%

SMILES	Percent Effect
O=C(NCC1(O)COCCN(Cc2cccc(O)c2)C1)c1cnccn1 (stereo unspecified)	119.9%
CS(=O)(=O)N1CCOCC2(CN(Cc3ccc(F)cc3)CCO2)C1.O=C(O)C(F)(F)F (stereo unspecified)	-3.432%
Cn1cc(NC(=O)Cc2cccs2)c(=O)n(C)c1=O	-7.177%
Cc1cc(C(C)C(=O)N2CCCN(Cc3cscn3)CC2)c(C)o1 (stereo unspecified)	-21.53%
CCNc1cc2c(nn1)CCN(C(=O)c1cccc3c1OCO3)C2	107.3%
c1ccc(CCCN2CCN(CCn3cncn3)CC2)cc1	3.655%
COc1cccc(NC(=O)N2CC[C@@H]3CN(C)S(=O)(=O)[C@@H]3CC2)c1	108.6%
Cc1nc(CN2CCCC(N(C)c3ccc(C#N)cn3)C2)no1 (stereo unspecified)	1.567%
CCC(CC(=O)Nc1ccc2c(c1)CC(=O)N2)c1ccccc1 (stereo unspecified)	3.416%
CCc1ncc2c(n1)CN(C(C)C(=O)N1CCOCC1)CC2 (stereo unspecified)	-13.62%
CSCCc1nc(C(C)C)nn1-c1ccncc1C	-5.681%
COc1cc(N2CCC3(CC2)CC(N2CCN(C)CC2)CO3)ncn1.O=C(O)C(F)(F)F.O=C(O)C(F)(F)F (stereo unspecified)	-26.84%
Cc1cnn(CC2CN(Cc3nc4ccccc4nc3C)CCO2)c1 (stereo unspecified)	-8.261%
NCc1cccc(-c2cccnc2C(=O)NCCN2CCOCC2)c1	178.8%
CCCN(Cc1cnc2ccccc2n1)Cc1ccccc1OC	-2.298%
COc1cccc(-n2ccc3nc(N4CCCC4)ncc3c2=O)c1	-5.391%
Cc1nc(-c2ccc(Cl)s2)sc1C(=O)N(C)CC(N)=O	2.802%
Cc1ccc(CN2CCCC3(CCCC(=O)N3C)C2)s1.O=C(O)C(F)(F)F (stereo unspecified)	5.855%
CC(C)NC(=O)CCNC(=O)Nc1cnn(-c2ccccc2F)c1	-8.567%
O=C1C(NCc2nnc3n2CCCC3)CCN1CC(F)(F)F (stereo unspecified)	-0.8085%
O=C(CCn1cnnc1)N1CCCC(c2ncc[nH]2)C1 (stereo unspecified)	-20.34%
CC(C)c1nnc2n1CCN(C(=O)COc1ccc(C(N)=O)cc1)C2	-6.982%

SMILES	Percent Effect
CNC(=O)c1cccnc1N1CCN(Cc2ccccc2)C(CCO)C1 (stereo unspecified)	-3.747%
Cn1cc(CNCCOc2ccc(F)c(F)c2)c(-c2cccnc2)n1	7.876%
O=C(CN1CCCCCC1=O)NCC1CCN(c2ccccc2)C1 (stereo unspecified)	-4.287%
CC(C)[C@H](CO)Nc1nccc(-c2c[nH]nc2-c2ccncc2)n1	88.77%
CCc1nc(CCNC(=O)Nc2cc(C(N)=O)sc2C)cs1	34.11%
COCCN1CCCC2(CCN(c3nccc4ccccc34)C2)C1=O (stereo unspecified)	0.09488%
CN1CCCN(c2nccc(-c3c[nH]nc3C3CCCCC3)n2)CC1	25.46%
c1cnn(CCC2CCN(Cc3ccc4[nH]ccc4c3)CC2)c1	-20.25%
CN(CCCc1cc(-c2ccccc2)n[nH]1)C(=O)CCCn1cncn1	1.593%
Cc1cc(C)c(C(=O)N2CCN(c3ncccc3C#N)CC2)c(=O)[nH]1	-2.204%
CN(CCC#N)C(=O)Cc1csc(-c2ncccn2)n1	2.424%
CO[C@@H]1CC[C@H]2[C@H]1OCCN2C(=O)C1=CCCC1	4.441%
CC(C)=CCN1CCN(Cc2ncc[nH]2)[C@H]2CS(=O)(=O)C[C@H]21	-11%
Cn1ccc(CN2CCCC23CCN(Cc2nccn2C)CC3)n1.O=C(O)C(F)(F)F.O=C(O)C(F)(F)F	97.85%
CCn1ncnc1C(C)NC(=O)C1CCN(Cc2ccco2)CC1 (stereo unspecified)	-16.37%
CCC(NC1CCCC1)c1ccc(S(C)(=O)=O)cc1 (stereo unspecified)	102.8%
O=C(c1cc(C2CC2)[nH]n1)N1CCCC(n2cncn2)C1 (stereo unspecified)	0.773%
CC(C)NC(=O)NCc1cc(-c2cccc(Cl)c2)nn1C	128.3%
Cn1nccc1-c1ccc2nc(C3CCNCC3)nn2c1	98.45%
CCSCCn1cc(-c2ncc[nH]2)nn1	7.304%
Cc1nnc(NC(=O)CSCc2cc(=O)n3ccccc3n2)s1	113.7%
Cn1ccnc1CN1CCC2(CC1)CC(Oc1cccnc1)C2.O=C(O)C(F)(F)F.O=C(O)C(F)(F)F	-13.8%

SMILES	Percent Effect
Cc1ccc(N2CCCC(NCc3ccc(-n4ccnc4)cc3)C2)nn1 (stereo unspecified)	9.457%
NC(=O)C1CN(C(=O)Nc2ccccc2Oc2ccccc2Cl)CCO1 (stereo unspecified)	94.62%
Cc1nccn1-c1cccc(C2CCCN2S(=O)(=O)N(C)C)n1 (stereo unspecified)	5.145%
Cc1csc(NC(=O)[C@@H]2C[C@H]3[C@H](CCN3c3ncccn3)O2)n1.O=C(O)C(F)(F)F	118%
O=C(c1cc[nH]n1)N1CCOCC2(C1)CN(c1ccccc1)C(=O)CO2 (stereo unspecified)	99%
O=C1[C@@H]2CCN(CC3CCOCC3)C[C@@H]2OCCN1c1ccccc1	-22.15%
CC(C)c1nnc2n1CCN(C(=O)CN1CCc3sccc3C1)C2	4.372%
CC(NCCN1CCN(C(=O)C2CCCC2)CC1)c1ccccn1 (stereo unspecified)	4.295%
Cc1cccc(CN(Cn2nc(C)c3c(C)onc3c2=O)C2CC2)c1	-8.073%
CN(C)Cc1cc(=O)n2c(n1)CN(CC1CC1)CCC2	1.173%
CN(CCN1CCCCCC1)C(=O)c1c(O)cccc1O	-5.64%
CC(C)N1CCCC(C(=O)N2CCN(c3cnn(C)c(=O)c3)CC2)C1 (stereo unspecified)	-17.55%
Cc1n[nH]c(C)c1S(=O)(=O)N(C)Cc1nn(C)c(Cl)c1Cl	0.7109%
CN(C)CCN1CCCC12CCN(Cc1nccn1C)CC2.O=C(O)C(F)(F)F.O=C(O)C(F)(F)F.O=C(O)C(F)(F)F	106.1%
CC(C)N1CCOC[C@H]1c1nc(C(C)(C)C)c[nH]1	-12.91%
Cc1csc(CCNC(=O)C2CCN(CC(N)=O)CC2)n1	-1.435%
N#Cc1cccc(CN2CC[C@@H]3CN(c4ncccn4)CCO[C@@H]3C2)c1.O=C(O)C(F)(F)F	115.7%
CC(Cn1cccn1)NC(=O)NCc1ccc(C(N)=O)cc1 (stereo unspecified)	167.3%
